# This is a sample that favours compounds with a hit; in the whole collection about 1.7% have one here.
# GLP1R inv ag – inverse agonists of human GLP-1 receptor. AID 624417. P43220. hit rate 1.6% among 410,000. HEK293 GLP-1R CRE-luciferase, luminescence, 24 h; GLP-1R form is constitutively active. Potency, µM (series often up to 38.3 µM), for the others: at the highest dose activity change, negative = inhibition, usual class: inhibitors; further: on the % scale 0 is the no-effect control and ±100 the full control effect; nearly all actives have a fitted effect of over 55% in size
#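 HEK293 cells stably co-expressing constitutively active GLP-1R and a cAMP-responsive luciferase reporter were seeded in DMEM with 10% Nu serum, given compounds after 12 h, and incubated 24 h at 37 deg C. Luminescence was then read.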
# GLP1R cytotox – cytotoxic in the GLP-1 receptor inverse agonist counter-screen; AID 624418; hit rate 0.13% among 410,000; HEK293 cAMP-luciferase reporter cells, luminescence, 24 h; Potency, µM (series often up to 38.3 µM), for the others: at the top dose activity change, negative = inhibition, most hits filed as inhibitors;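 further: loss of luciferase light is scored as toxicity; on the % scale 0 is the no-effect control and ±100 the full control effect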
#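 Compound-treated cells are incubated 24 hr at 37 deg C under 5% CO2 after a 12 hour attachment period, then luciferase detection reagent is added and luminescence is measured following 12 min at room temperature; lowered signal indicates toxicity.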
# PTHR1 agonist – agonists of human PTHR1 parathyroid hormone receptor; Q03431; HEK293 GP2 PTHR1 cells, GloSensor cAMP luminescence, 1 h; Potency, µM (top dose mostly 115 µM), without a hit: top-dose activation, actives largely listed as activators; hit rate 0.075% among 410,000; AID 743266; further: nearly all actives have a fitted effect of over 55% in size
# Target sequence (Q03431 whole entry, looked up): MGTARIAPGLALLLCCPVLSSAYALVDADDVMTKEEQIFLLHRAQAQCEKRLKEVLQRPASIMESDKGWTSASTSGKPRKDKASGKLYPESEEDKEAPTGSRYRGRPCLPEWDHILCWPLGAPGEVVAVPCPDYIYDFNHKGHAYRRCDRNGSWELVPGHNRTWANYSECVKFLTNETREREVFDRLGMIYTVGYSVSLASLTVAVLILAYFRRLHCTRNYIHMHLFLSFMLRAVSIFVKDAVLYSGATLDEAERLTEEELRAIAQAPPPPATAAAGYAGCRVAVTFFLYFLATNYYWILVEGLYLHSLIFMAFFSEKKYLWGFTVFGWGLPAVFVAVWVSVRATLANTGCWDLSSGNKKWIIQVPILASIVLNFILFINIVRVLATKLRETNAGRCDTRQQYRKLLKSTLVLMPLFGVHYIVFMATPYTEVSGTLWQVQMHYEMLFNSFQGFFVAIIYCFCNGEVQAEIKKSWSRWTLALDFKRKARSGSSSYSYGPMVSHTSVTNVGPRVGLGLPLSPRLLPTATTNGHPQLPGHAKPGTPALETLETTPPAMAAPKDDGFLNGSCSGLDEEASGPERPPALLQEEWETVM
#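 HEK-293-derived GP2 cells expressing PTHR1 and a GloSensor cAMP reporter, 3,000/well, plated overnight, given luciferin plus IBMX (each 0.5 mM as added) for 1 h at 37 °C, then compound for 1 h at 37 °C. Luminescence was read after 15 min at room temperature.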
# GLP-1R agonist – activates the human GLP-1 receptor; P43220; HEK293 GLP-1R CRE-luciferase, luminescence, 4-6 h; cells express a hypersensitive GLP-1R form; Potency, µM (doses to about 45.6 µM), for the others: at the top dose activation, actives largely listed as activators; hit rate 0.007% among 380,000; AID 624172; further: % of control where 0% means no effect
# An asterisk follows results filed as active; i = inactive; ? = inconclusive; nt = not tested or not shown; ! = a repeat was not active; [ ] = dose if it differs, or a comment. The call rests on the fitted dose curve; in most records, active means well fitted curve in the direction sought with a large enough effect; inconclusive means small, poorly fitted or top-dose-only effect, or another doubt; inactive means no such curve, though single readings can be large; an effect the other way counts as inactive or inconclusive. Potency means the concentration at half of the fitted maximal effect.
SMILES,GLP1R inv ag,GLP1R cytotox,PTHR1 agonist,GLP-1R agonist
Cc1c(C(=O)N2CCN(C(c3ccccc3)c3ccccc3)CC2)oc2ccccc12,4.5µM*,19%,-15%,-7%
C/C=C/c1ccc(OCC(O)CNCCc2ccc(OC)cc2)c(OC)c1 (stereo not given),?,?,26%,-1%
Cc1ccc(/C=C/c2nc3ccccc3[nH]2)cc1,2.5µM*,-9%,-21%,nt
CCOc1ccc(N(CC)C(=O)CCc2nc(-c3ccccc3F)no2)cc1,?,-8%,-13%,nt
CN1CCN(S(=O)(=O)c2ccc(N(C)Cc3ccc(OC(F)F)cc3)c([N+](=O)[O-])c2)CC1,10µM*,-24%,-31%,-1%
CC12CN3CC(c4ccccc4)(CN(C1)C3c1ccc(O)cc1)C2=O (stereo not given),20%,0%,-18%,0%
COc1ccc(NS(=O)(=O)c2ccc3[nH]c4c(c3c2)CCCC4)cc1OC,?,-3%,-32%,nt
CCN(CC)Cc1cc(Nc2ccnc3cc(Cl)ccc23)ccc1O,11µM*!,?,-15%,0%
CCN(CC)c1ccc(C(=O)NC(=S)N2CCN(Cc3ccc4c(c3)OCO4)CC2)cc1,10µM*,-10%,-72%,7%
Cc1ccc(C(=O)N2CCc3cc(CNS(=O)(=O)c4ccc(Cl)s4)ccc32)cc1,-20%,-11%,i,nt
CCN(c1ccc(Cl)cc1)S(=O)(=O)c1nnc(NC(=O)C2CCCCC2)s1,-19%,-6%,i,nt
COCCCNc1ccn2nc(-c3cccc(OCc4ccccc4)c3)cc2n1,?,-4%,-55%,-19%
Cc1ccc(-n2ncc3c(N4CCCCCC4)ncnc32)cc1Cl,?,2%,-35%,nt
Cc1cc(C)c(NC(=S)N(CCN2CCCCC2)Cc2ccco2)c(C)c1,?,?,i,7%
COc1cc(C)ccc1NC(=O)Cc1csc(NC(=O)Nc2ccccc2OC)n1,10µM*,?,-18%,2%
O=C(Cn1ccc2cc(S(=O)(=O)N3CCCCCC3)ccc21)NCc1cccc(Cl)c1,?,-12%,-26%,nt
CCN(CC(=O)Nc1ccccc1OC)C(=O)c1ccc2[nH]c3c(c2c1)CC(C)CC3 (stereo not given),?,2%,-34%,-3%
CCOC(=O)c1c(NC(=O)Cc2ccccc2)sc2c1CC(C)(C)NC2(C)C,?,0%,-14%,?
Cc1ccc(Cc2nc3ccccc3nc2SCC(=O)N2CCCCC2C)cc1 (stereo not given),10µM*,-7%,-35%,-5%
COCCCNC(=S)N/N=C/c1cccc(OC)c1O,1.1µM*,?,-18%,9%
Cc1noc(C)c1CCC(=O)NC1CCCN(Cc2ccc(CC(C)C)cc2)C1 (stereo not given),10µM*,-17%,-31%,-4%
Cc1ccc(S(=O)(=O)N2CCOCC2)cc1NC(=O)COc1cccc(Oc2ccccc2)c1,10µM*,12%,i,-2%
COc1ccc(S(=O)(=O)Nc2ccc3c(c2)CCCN3S(=O)(=O)c2ccc(C)cc2)cc1F,?,-11%,-26%,nt
CCCn1c(N2CCN(Cc3ccc(Cl)cc3)CC2)nc2ccccc21,11µM*,?,-36%,-6%
O=C(CSc1nnc(Cc2cccs2)n1Cc1ccco1)Nc1ccc(Br)cc1,3.5µM*,11%,i,1%
SMILES,GLP1R inv ag,GLP1R cytotox,PTHR1 agonist,GLP-1R agonist
O=C(NCCc1ccc(Cl)cc1)C1CCCN(S(=O)(=O)N2CCCCCC2)C1 (stereo not given),5.6µM*,-3%,-37%,10%
C=CCn1c(NCc2ccccc2O)nc2ccccc21,?,-8%,i,2%
CCc1nn2c(=O)cc(COC(=O)Cc3ccccc3)nc2s1,2%,-9%,i,nt
COc1ccc(NC(=S)NC(C)C(c2ccccc2)N2CCOCC2)cc1 (stereo not given),-13%,0%,i,12%
CC1CCN(CC(=O)Nc2ccccc2Sc2ccccc2)CC1,4.5µM*,5%,-17%,4%
CS(=O)(=O)c1ccccc1C(=O)N1CCN(S(=O)(=O)c2ccc(C3CCCCC3)cc2)CC1,10µM*,-7%,-35%,-1%
CCOC(=O)c1c(C)nc2ccc(Cl)cc2c1-c1ccccc1,10µM*,-7%,i,?
COc1ccc(NC2=NC(=S)N(c3ccccc3C)C23CCCCC3)cc1,7.9µM*,-20%,i,-7%
CCO[C@@H]1OC(C(=O)Nc2ccccc2)=C[C@H](c2ccc(C(F)(F)F)cc2)[C@H]1CCCO,4.5µM*,-13%,-36%,-1%
CCOC(=O)c1cnc(-n2nc(C)cc2C)nc1NCc1ccccc1,3.5µM*,?,-18%,-2%
O=C(CNC(c1ccccc1)c1ccccc1)NCc1ccccc1Cl,10µM*,3%,-6%,13%
O=C(COc1ccccc1F)Nc1ccc2nc(SCC(=O)N3CCOCC3)sc2c1,15%,-11%,-96%,nt
CC1(c2ccc(OC(F)F)cc2)NC(=O)N(CC(=O)Nc2ccc(OC(F)F)cc2)C1=O (stereo not given),10µM*,5%,-19%,2%
Cc1cccn2cc(CSc3nnc(Nc4ccc(C(C)C)cc4)s3)nc12,10µM*,-11%,-17%,5%
Cc1cccc(N2CCN(CC(=O)Nc3ccc(S(=O)(=O)N4CCOCC4)cc3)CC2)c1C,11µM*,1%,-30%,-4%
CCCNC(=O)C1(C)CCCN(Cc2ccccc2-c2ccccc2)C1 (stereo not given),-16%,-2%,-10%,14%
Cc1cc(=O)n(Cc2ccc(F)cc2Cl)c2c1c(C)nn2-c1ccccc1,5%,0%,-36%,nt
CN(C)c1ccc(NC(=O)Cn2cc(S(=O)(=O)Cc3ccccc3Cl)c3ccccc32)cc1,?,-21%,i,nt
COc1ccc(Cl)cc1NC(=O)CN(c1cccc(C)c1C)S(=O)(=O)c1ccccc1,?,6%,-19%,-2%
CCc1ccc(C(=O)Nc2ccc3nc(C)ccc3c2)cc1,?,-22%,-69%,24%
[2H]c1c([2H])c([2H])c2c([nH]c(=S)n2C2CCN(CCCC(=O)c3ccc(F)cc3)CC2)c1[2H],nt,nt,nt,11%
COc1ccccc1C(CNC(=O)c1cccc(S(=O)(=O)Nc2ccc(C)cc2)c1)N1CCCC1 (stereo not given),5.6µM*,-28%,-9%,-5%
O=C(c1cn(-c2ccccc2)nc1-c1cccs1)N(CCO)Cc1ccccc1,11µM*,-8%,i,17%
COc1ccc(-c2onc(C)c2C)cc1S(=O)(=O)Nc1ccc(OC(F)(F)F)cc1,13µM*,-5%,-92%,nt
O=C(NC(=O)N1CCN(c2cccc(Cl)c2)CC1)c1ccc(Cl)cc1,3.2µM*,5%,-49%,-17%
